Measurements taken from the supplement of paper PMC4466140.

Key:
Experiment in all cases: SPOT peptide array binding signal intensity (averaged, normalized) (arbitrary units (background-subtracted, floor 0; scale differs between SH3 domains)); higher = stronger binding of the SH3 domain to the peptide
AgAbp1 = biological target: AgAbp1
Method in brief: (§1)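 To measure binding, SH3 domains from four yeast species were fused to GST, expressed in E. coli BL21(DE3) and purified on glutathione Sepharose. Each domain was incubated at 10 μg/ml overnight at 4°C on cellulose membranes with synthetic 15-mer peptides whose cysteines were replaced by serines. Anti-GST antibody, an HRP anti-mouse secondary and luminol were used for detection, and images were quantified with Genespotter. Reported binding signal is normalized, background-subtracted spot intensity averaged over replicates, in arbitrary units that differ between domains.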

AgBbc1 = biological target: AgBbc1
Method in brief: as §1

AgBem1-D1 = biological target: AgBem1-D1
Method in brief: as §1

AgBzz1-D1 = biological target: AgBzz1-D1
Method in brief: as §1

AgBzz1-D2 = biological target: AgBzz1-D2
Method in brief: as §1

AgCyk3 = biological target: AgCyk3
Method in brief: as §1

AgFus1 = biological target: AgFus1
Method in brief: as §1

AgHof1 = biological target: AgHof1
Method in brief: as §1

AgHse1 = biological target: AgHse1
Method in brief: as §1

AgLsb1 = biological target: AgLsb1
Method in brief: as §1

AgLsb4 = biological target: AgLsb4
Method in brief: as §1

AgMyo5 = biological target: AgMyo5
Method in brief: as §1

AgNbp2 = biological target: AgNbp2
Method in brief: as §1

AgRvs167 = biological target: AgRvs167
Method in brief: as §1

AgSho1 = biological target: AgSho1
Method in brief: as §1

AgSla1-D1-D2 = biological target: AgSla1-D1-D2
Method in brief: as §1

AgSla1-D3 = biological target: AgSla1-D3
Method in brief: as §1

CaAbp1-D1 = biological target: CaAbp1-D1
Method in brief: as §1

CaAbp1-D2 = biological target: CaAbp1-D2
Method in brief: as §1

CaBbc1 = biological target: CaBbc1
Method in brief: as §1

CaBem1-D1 = biological target: CaBem1-D1
Method in brief: as §1

CaBzz1-D1 = biological target: CaBzz1-D1
Method in brief: as §1

CaBzz1-D2 = biological target: CaBzz1-D2
Method in brief: as §1

CaCyk3 = biological target: CaCyk3
Method in brief: as §1

CaFus1 = biological target: CaFus1
Method in brief: as §1

CaHof1 = biological target: CaHof1
Method in brief: as §1

CaHse1 = biological target: CaHse1
Method in brief: as §1

CaLsb1 = biological target: CaLsb1
Method in brief: as §1

CaLsb4 = biological target: CaLsb4
Method in brief: as §1

CaMyo5 = biological target: CaMyo5
Method in brief: as §1

CaNbp2 = biological target: CaNbp2
Method in brief: as §1

CaRvs167 = biological target: CaRvs167
Method in brief: as §1

CaRvs167-3 = biological target: CaRvs167-3
Method in brief: as §1

CaSho1 = biological target: CaSho1
Method in brief: as §1

CaSla1-D1-D2 = biological target: CaSla1-D1-D2
Method in brief: as §1

CaSla1-D3 = biological target: CaSla1-D3
Method in brief: as §1

ScAbp1 = biological target: ScAbp1
Method in brief: as §1

ScBbc1 = biological target: ScBbc1
Method in brief: as §1

ScBem1-D1 = biological target: ScBem1-D1
Method in brief: as §1

ScBzz1-D1 = biological target: ScBzz1-D1
Method in brief: as §1

ScBzz1-D2 = biological target: ScBzz1-D2
Method in brief: as §1

ScCyk3 = biological target: ScCyk3
Method in brief: as §1

ScFus1 = biological target: ScFus1
Method in brief: as §1

ScHof1 = biological target: ScHof1
Method in brief: as §1

ScHse1 = biological target: ScHse1
Method in brief: as §1

ScLsb1 = biological target: ScLsb1
Method in brief: as §1

ScLsb2 = biological target: ScLsb2
Method in brief: as §1

ScLsb3 = biological target: ScLsb3
Method in brief: as §1

ScLsb4 = biological target: ScLsb4
Method in brief: as §1

ScMyo3 = biological target: ScMyo3
Method in brief: as §1

ScMyo5 = biological target: ScMyo5
Method in brief: as §1

ScNbp2 = biological target: ScNbp2
Method in brief: as §1

ScPex13 = biological target: ScPex13
Method in brief: as §1

ScRvs167 = biological target: ScRvs167
Method in brief: as §1

ScSho1 = biological target: ScSho1
Method in brief: as §1

ScSla1-D1-D2 = biological target: ScSla1-D1-D2
Method in brief: as §1

ScSla1-D3 = biological target: ScSla1-D3
Method in brief: as §1

SpAbp1-D1 = biological target: SpAbp1-D1
Method in brief: as §1

SpBbc1 = biological target: SpBbc1
Method in brief: as §1

SpBzz1-D1 = biological target: SpBzz1-D1
Method in brief: as §1

SpBzz1-D2 = biological target: SpBzz1-D2
Method in brief: as §1

SpCyk3 = biological target: SpCyk3
Method in brief: as §1

SpHof1 = biological target: SpHof1
Method in brief: as §1

SpHof1-2 = biological target: SpHof1-2
Method in brief: as §1

SpHof1-3 = biological target: SpHof1-3
Method in brief: as §1

SpHse1 = biological target: SpHse1
Method in brief: as §1

SpLsb1 = biological target: SpLsb1
Method in brief: as §1

SpLsb4 = biological target: SpLsb4
Method in brief: as §1

SpMyo1 = biological target: SpMyo1
Method in brief: as §1

SpNbp2 = biological target: SpNbp2
Method in brief: as §1

SpPex13 = biological target: SpPex13
Method in brief: as §1

SpRvs167 = biological target: SpRvs167
Method in brief: as §1

SpSla1-D1-D2 = biological target: SpSla1-D1-D2
Method in brief: as §1

SpSla1-D3 = biological target: SpSla1-D3
Method in brief: as §1

Question: With RRARRQMGIPTISQV as the binder, how does the “SPOT peptide array binding signal intensity” value (AgAbp1) read?
Answer: 125

Question: What about the “SPOT peptide array binding signal intensity” value (AgBbc1) of the same binder?
Answer: 71.8

Question: And the “SPOT peptide array binding signal intensity” value (AgBem1-D1)?
Answer: 252

Question: And the “SPOT peptide array binding signal intensity” value (AgBzz1-D1)?
Answer: 41

Question: And the “SPOT peptide array binding signal intensity” value (AgBzz1-D2)?
Answer: 35

Question: What about the “SPOT peptide array binding signal intensity” value (AgCyk3) of the same binder?
Answer: 5

Question: And the “SPOT peptide array binding signal intensity” value (AgFus1)?
Answer: 716

Question: And the “SPOT peptide array binding signal intensity” value (AgHof1)?
Answer: 83.8

Question: What about the “SPOT peptide array binding signal intensity” value (AgHse1) of the same binder?
Answer: 854

Question: And the “SPOT peptide array binding signal intensity” value (AgLsb1)?
Answer: 9.75

Question: And the “SPOT peptide array binding signal intensity” value (AgLsb4)?
Answer: 138

Question: And the “SPOT peptide array binding signal intensity” value (AgMyo5)?
Answer: 5

Question: And the “SPOT peptide array binding signal intensity” value (AgNbp2)?
Answer: 724

Question: What about the “SPOT peptide array binding signal intensity” value (AgRvs167) of the same binder?
Answer: 10.7

Question: And the “SPOT peptide array binding signal intensity” value (AgSho1)?
Answer: 287

Question: What about the “SPOT peptide array binding signal intensity” value (AgSla1-D1-D2) of the same binder?
Answer: 99.5

Question: What about the “SPOT peptide array binding signal intensity” value (AgSla1-D3) of the same binder?
Answer: 14.5

Question: What about the “SPOT peptide array binding signal intensity” value (CaAbp1-D1) of the same binder?
Answer: 514

Question: And the “SPOT peptide array binding signal intensity” value (CaAbp1-D2)?
Answer: 941

Question: And the “SPOT peptide array binding signal intensity” value (CaBbc1)?
Answer: 197

Question: What about the “SPOT peptide array binding signal intensity” value (CaBem1-D1) of the same binder?
Answer: 299

Question: What about the “SPOT peptide array binding signal intensity” value (CaBzz1-D1) of the same binder?
Answer: 98.5

Question: What about the “SPOT peptide array binding signal intensity” value (CaBzz1-D2) of the same binder?
Answer: 115

Question: What about the “SPOT peptide array binding signal intensity” value (CaCyk3) of the same binder?
Answer: 25.5

Question: And the “SPOT peptide array binding signal intensity” value (CaFus1)?
Answer: 657

Question: What about the “SPOT peptide array binding signal intensity” value (CaHof1) of the same binder?
Answer: ≤ 0

Question: And the “SPOT peptide array binding signal intensity” value (CaHse1)?
Answer: 278

Question: What about the “SPOT peptide array binding signal intensity” value (CaLsb1) of the same binder?
Answer: 2.25

Question: And the “SPOT peptide array binding signal intensity” value (CaLsb4)?
Answer: 806

Question: And the “SPOT peptide array binding signal intensity” value (CaMyo5)?
Answer: 12.5

Question: And the “SPOT peptide array binding signal intensity” value (CaNbp2)?
Answer: 1560

Question: What about the “SPOT peptide array binding signal intensity” value (CaRvs167) of the same binder?
Answer: 58

Question: What about the “SPOT peptide array binding signal intensity” value (CaRvs167-3) of the same binder?
Answer: 89.8

Question: What about the “SPOT peptide array binding signal intensity” value (CaSho1) of the same binder?
Answer: 758

Question: And the “SPOT peptide array binding signal intensity” value (CaSla1-D1-D2)?
Answer: 385

Question: What about the “SPOT peptide array binding signal intensity” value (CaSla1-D3) of the same binder?
Answer: 104

Question: And the “SPOT peptide array binding signal intensity” value (ScAbp1)?
Answer: 152

Question: And the “SPOT peptide array binding signal intensity” value (ScBbc1)?
Answer: 35.5

Question: And the “SPOT peptide array binding signal intensity” value (ScBem1-D1)?
Answer: 100

Question: What about the “SPOT peptide array binding signal intensity” value (ScBzz1-D1) of the same binder?
Answer: 11.5

Question: What about the “SPOT peptide array binding signal intensity” value (ScBzz1-D2) of the same binder?
Answer: 54.5

Question: What about the “SPOT peptide array binding signal intensity” value (ScCyk3) of the same binder?
Answer: 53.5

Question: What about the “SPOT peptide array binding signal intensity” value (ScFus1) of the same binder?
Answer: 671

Question: And the “SPOT peptide array binding signal intensity” value (ScHof1)?
Answer: 0.5

Question: And the “SPOT peptide array binding signal intensity” value (ScHse1)?
Answer: 2110

Question: And the “SPOT peptide array binding signal intensity” value (ScLsb1)?
Answer: 72.5

Question: And the “SPOT peptide array binding signal intensity” value (ScLsb2)?
Answer: 2

Question: What about the “SPOT peptide array binding signal intensity” value (ScLsb3) of the same binder?
Answer: 639

Question: And the “SPOT peptide array binding signal intensity” value (ScLsb4)?
Answer: 121

Question: What about the “SPOT peptide array binding signal intensity” value (ScMyo3) of the same binder?
Answer: 2.25

Question: What about the “SPOT peptide array binding signal intensity” value (ScMyo5) of the same binder?
Answer: 1.5

Question: What about the “SPOT peptide array binding signal intensity” value (ScNbp2) of the same binder?
Answer: 1060

Question: And the “SPOT peptide array binding signal intensity” value (ScPex13)?
Answer: 96.9

Question: And the “SPOT peptide array binding signal intensity” value (ScRvs167)?
Answer: 95

Question: What about the “SPOT peptide array binding signal intensity” value (ScSho1) of the same binder?
Answer: 978

Question: And the “SPOT peptide array binding signal intensity” value (ScSla1-D1-D2)?
Answer: 484

Question: And the “SPOT peptide array binding signal intensity” value (ScSla1-D3)?
Answer: 308

Question: What about the “SPOT peptide array binding signal intensity” value (SpAbp1-D1) of the same binder?
Answer: 416

Question: What about the “SPOT peptide array binding signal intensity” value (SpBbc1) of the same binder?
Answer: 12.2

Question: What about the “SPOT peptide array binding signal intensity” value (SpBzz1-D1) of the same binder?
Answer: 143

Question: And the “SPOT peptide array binding signal intensity” value (SpBzz1-D2)?
Answer: 4.25

Question: What about the “SPOT peptide array binding signal intensity” value (SpCyk3) of the same binder?
Answer: 3.5

Question: What about the “SPOT peptide array binding signal intensity” value (SpHof1) of the same binder?
Answer: 188

Question: What about the “SPOT peptide array binding signal intensity” value (SpHof1-2) of the same binder?
Answer: 71

Question: What about the “SPOT peptide array binding signal intensity” value (SpHof1-3) of the same binder?
Answer: 435

Question: And the “SPOT peptide array binding signal intensity” value (SpHse1)?
Answer: 1100

Question: What about the “SPOT peptide array binding signal intensity” value (SpLsb1) of the same binder?
Answer: 7.5

Question: And the “SPOT peptide array binding signal intensity” value (SpLsb4)?
Answer: 642

Question: And the “SPOT peptide array binding signal intensity” value (SpMyo1)?
Answer: 13.5

Question: And the “SPOT peptide array binding signal intensity” value (SpNbp2)?
Answer: 1480

Question: What about the “SPOT peptide array binding signal intensity” value (SpPex13) of the same binder?
Answer: 86

Question: And the “SPOT peptide array binding signal intensity” value (SpRvs167)?
Answer: 50.2

Question: And the “SPOT peptide array binding signal intensity” value (SpSla1-D1-D2)?
Answer: 24.2

Question: What about the “SPOT peptide array binding signal intensity” value (SpSla1-D3) of the same binder?
Answer: 131
